# Assay results reported in PubChem BioAssay (EPA / NIEHS).
# Inconclusive results are not listed. Active and inactive are the calls of the source. The calls were made as follows: active = hit-call score of the fitted dose curve at least 0.9, where 1 is the maximum; inconclusive = response in the unintended direction; inactive = score below 0.9.
# Read-out: organic anion transporter (SLCO1B1), SLCO1B1 (gene 10599)
# Experiment: CLD_SLCO1B1_24hr: CellzDirect (CLD) Gene Expression Assay for organic anion transporter (SLCO1B1) at 24 hours (AID 2283690)
# Experimental: CLD_24hr is a cell-based, multiplexed-readout assay that uses hepatocyte, a human liver primary cell, with measurements taken at 24 hours after chemical dosing in a 96-well plate.CLD_SLCO1B1_24hr is one of 16 assay component(s) measured or calculated from the CLD_24hr assay. It is designed to make measurements of mRNA induction, a form of inducible reporter, as detected with chemiluminescence signals by Quantitative Nuclease Protection Assay (qNPA) technology.Data from the assay component CLD_SLCO1B1_24hr was analyzed at the endpoint, CLD_SLCO1B1_24hr, in the positive analysis fitting direction relative to DMSO as the negative control and baseline of activity. Using a type of inducible reporter, gain-of-signal activity can be used to understand changes in the reporter gene as they relate to the gene SLCO1B1. Furthermore, this assay endpoint can be referred to as a primary readout. To generalize the intended target to other relatable targets, this assay endpoint is annotated to the transporter intended target family, where subfamily is organic anion transporter.
# Human hepatocyte cultures were treated daily for two consecutive days with fresh dosing solutions containing appropriate concentrations of the 320 ToxCast chemicals (chemical identities were blinded to CellzDirect and other ToxCast collaborators), vehicle control (0.2% DMSO), and positive control inducers as summarized in Table 1. Due to the large number of treatment groups and chemicals examined, the ToxCast chemicals were divided into two groups (spanning two independent cultures of hepatocytes from separate donor preparations (Hu778: ToxCast plates 1 and 2; Hu776: ToxCast plates 3 and 4). Each preparation of human hepatocyte cultures was treated with respective vehicle control, medium only control, set of six positive controls/reference chemicals for the five hepatic receptor pathways, and a subset of eight of the ToxCast chemicals (indoxacarb, pyrithiobac-sodium, norflurazon, cyhalofop-butyl, methomyl, thiram, acetochlor, and propiconazole). These replicate data, coupled with internal replicates designed within the blinded ToxCast chemical library, provided additional data to evaluate interindividual differences between hepatocyte preparations and their potential impact on chemical profiles.Cell morphology and integrity were evaluated using phase-contrast microscopy as an indicator of hepatocyte cell health (Tyson & Green, 1987). Cultures for each treatment group (i.e., media, vehicle [0.2% DMSO], positive control inducers [multiple concentrations], and the ToxCast chemicals [multiple concentrations]) were observed and cell morphology was assessed relative to vehicle control cultures at each harvest time point (0, 6, 24, or 48 h). […] Images were evaluated at the conclusion of the study to assess changes in cell integrity and account for the effects of chemical exposure on uncharacteristic changes in concentration-dependent gene expression profiles. The results from these determinations of apparent cytotoxicity were annotated (yes/no) alongside the corresponding qNPA data for reference.At the conclusion of each treatment period, hepatocyte cultures (96-well) were washed with 1 volume of HBSS, lysed by addition of 25 ul ArrayPlate lysis buffer (HTG, Tucson, AZ), and 70 ul/well of Denaturation Oil, denatured by incubation at 95C for 10 min, and frozen at approximately -70C until analysis by nuclease protection assay (qNPA) (Roberts et al., 2007). For qNPA analysis, cell lysates were thawed at 50C for approximately 30 min, qNPA probes were added, and samples were incubated at 95C for 10 min to begin the detection process by denaturing the target RNA, dissociating the duplexes and secondary structure hybridization. At the conclusion of the hybridization period, S1 nuclease reagent was added to each sample to digest all nonprotected nucleotides at 50C for 60-90 min. […]
row,SMILES,outcome
1,CCc1nn(C)c(C(=O)NCc2ccc(C(C)(C)C)cc2)c1Cl,inactive
2,C#CCOS(=O)OC1CCCCC1Oc1ccc(C(C)(C)C)cc1 (stereo unspecified),inactive
3,Cc1c(F)c(F)c(COC(=O)C2C(/C=C(\Cl)C(F)(F)F)C2(C)C)c(F)c1F (stereo unspecified),inactive
4,CC(C)C1(C)N=C(c2nc3ccccc3cc2C(=O)O)NC1=O (stereo unspecified),inactive
5,COC(=O)C(C)Oc1ccc(Oc2ccc(Cl)cc2Cl)cc1 (stereo unspecified),inactive
6,N#Cc1cc(Br)c(O)c(Br)c1,inactive
7,CC1COC(Cn2cncn2)(c2ccc(Oc3ccc(Cl)cc3)cc2Cl)O1 (stereo unspecified),inactive
8,CCON=C(CC)C1=C(O)CC(c2c(C)cc(C)cc2C)CC1=O (stereo unspecified),inactive
9,Cc1cc(Cl)ccc1OCC(=O)O,inactive
10,CCNc1nc(Cl)nc(NCC)n1,inactive
11,O=C(O)c1nc(Cl)ccc1Cl,inactive
12,COC(=O)C=C(C)OP(=O)(OC)OC,inactive
13,CCOc1cc(Oc2ccc(C(F)(F)F)cc2Cl)ccc1[N+](=O)[O-],inactive
14,COC(=O)N(OC)c1ccccc1COc1ccn(-c2ccc(Cl)cc2)n1,inactive
15,CC(C)(C)c1ccc(CSc2cnn(C(C)(C)C)c(=O)c2Cl)cc1,inactive
16,COc1nc(C)nc(NC(=O)NS(=O)(=O)c2ccccc2Cl)n1,inactive
17,Oc1ccccc1-c1ccccc1,inactive
18,C=CC1(C)OC(=O)N(c2cc(Cl)cc(Cl)c2)C1=O (stereo unspecified),inactive
19,C=CCC1=C(C)C(OC(=O)C2C(C=C(C)C)C2(C)C)CC1=O (stereo unspecified),inactive
20,COP(N)(=O)SC (stereo unspecified),inactive
21,COc1nc(C)nc(NC(=O)NS(=O)(=O)c2ccccc2CCC(F)(F)F)n1,inactive
22,CCOC(=O)CC(SP(=S)(OC)OC)C(=O)OCC (stereo unspecified),inactive
23,COC(=O)c1ccccc1C(=O)OC,inactive
24,COc1ccc(C(c2ccc(OC)cc2)C(Cl)(Cl)Cl)cc1,inactive
25,O=C(Nc1ccccc1)Nc1ccnc(Cl)c1,inactive
26,CNC(=O)ON=CC(C)(C)SC,inactive
